Experimental data: PubChem BioAssay (NCATS)
Inconclusive results are not listed. Activity calls are given as the source filed them. Calls come from the whole dose curve; as a rule, active = well fitted activation curve with a large enough effect; inconclusive = small, poorly fitted or top-dose-only effect; inactive = no such curve, though single readings can be large or run the other way.

Target: Cellular tumor antigen p53 (Homo sapiens) (UniProt P04637)
Test: Primary qHTS for small molecule compounds that upregulate eGFP-tagged delta133p53alpha (in N-terminal) cells. (AID 2060322); note: nearly all actives have a fitted effect of over 75% in size;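 for activation: series mostly up to about 56 µM; 0% = DMSO vehicle and 100% = reference activator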
Settings: NCI-H358 eGFP-delta133p53alpha fluorescence, 24 h; activation: active compounds read high
Summary of the method: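 NCI-H358 cells pre-induced 24 h with 10 ng/ml doxycycline to express N-terminal eGFP-delta133p53alpha, then dosed 24 h at 37C without doxycycline; fixed, Hoechst-stained, GFP intensity by laser scanning cytometry, normalized to DMSO (0%) and 57.5 uM 5-azacytidine (100%).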
Potency is the fitted concentration of half-maximal effect.

Sequence of Cellular tumor antigen p53 (Homo sapiens) (P04637 whole entry, looked up): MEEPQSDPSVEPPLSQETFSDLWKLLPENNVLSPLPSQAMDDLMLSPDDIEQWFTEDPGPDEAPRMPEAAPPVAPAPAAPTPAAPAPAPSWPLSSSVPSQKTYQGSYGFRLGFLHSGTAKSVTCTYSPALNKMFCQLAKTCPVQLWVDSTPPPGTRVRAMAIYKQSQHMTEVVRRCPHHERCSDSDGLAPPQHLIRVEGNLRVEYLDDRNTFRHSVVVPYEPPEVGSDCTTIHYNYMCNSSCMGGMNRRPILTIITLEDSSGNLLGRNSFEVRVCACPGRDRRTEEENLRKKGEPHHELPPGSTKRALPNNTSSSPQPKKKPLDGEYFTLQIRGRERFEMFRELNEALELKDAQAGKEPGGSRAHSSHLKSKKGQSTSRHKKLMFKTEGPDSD

SMILES	activation	Potency
O=S(=O)(c1ccccc1)N(CC(F)(F)F)c1ccc(C(O)(C(F)(F)F)C(F)(F)F)cc1	-3.67% (inactive)	
O=C1CCC(=O)N(O)CCCCCNC(=O)CCC(=O)N(O)CCOCCNC(=O)CCC(=O)N(O)CCCCCN1	-16.8% (inactive)	
O=C(O)c1ccc(OC2OC(CO)C(O)C(O)C2O)cc1 (stereo not given)	-11.6% (inactive)	
COc1ccc(C2Oc3c(OC)cc(CCCO)cc3C2COC2OC(CO)C(O)C(O)C2O)cc1OC (stereo not given)	-3.82% (inactive)	
O=S(=O)(c1ccc(S(=O)(=O)n2cnc3ccccc32)cc1)N1CCCCCC1	0.333% (inactive)	
COC(=O)CC1(O)C(=O)Nc2ccccc21 (stereo not given)	-1.79% (inactive)	
C/C=C/C=C/[C@@H]1O[C@](O)([C@H](CC)C(=O)NC/C=C/C=C(\C)[C@@H](OC)[C@@H](C)[C@@H]2O[C@H](/C=C/C=C/C=C(\C)C(=O)c3c(O)ccn(C)c3=O)[C@H](O)[C@@H]2O)[C@H](O)[C@H](O)C1(C)C	4.58% (inactive)	
CC(C)c1cc(C(=O)N2CC[C@@H](NC(=O)C3CC3)C2)n[nH]1	-7.67% (inactive)	
CC1=C(C)C(=O)OC(C(C)(O)C2CCC3C4CC=C5CC(OC6OC(COC7OC(CO)C(O)C(O)C7O)C(O)C(O)C6O)CC(O)C5(C)C4CCC32C)C1 (stereo not given)	-6.87% (inactive)	
CC(=O)OC1C(O)CC(O[C@@H]2O[C@H](CO)[C@@H](O)[C@H](O)[C@H]2O)C2CCC3C(=O)OC(c4ccoc4)CC3(C)C21 (stereo not given in full)	3.05% (inactive)	
O=C(Nc1nc2cc(C(F)(F)F)cc(NC3CC3)n2n1)c1cccnc1		4.78 µM (active)
CC1(C)CCC2(C(=O)OC3OC(COC4OC(CO)C(O)C(O)C4O)C(O)C(O)C3O)CCC3(C)C(=CCC4C5(C)CCC(OC6OCC(O)C(O)C6O)C(C)(C)C5CCC43C)C2C1O (stereo not given)	-11.5% (inactive)	
CC(C)/C=C1\NC(=O)C(C(C)C)n2c1nc1ccccc1c2=O (stereo not given)	-10.7% (inactive)	
Cc1c(O)cc2c(c1O)COC1(O)CCCOC21 (stereo not given)	-17.6% (inactive)	
COCC1OC(n2cnc3c(=O)[nH]cnc32)C(O)C1O (stereo not given)	6.11% (inactive)	
CC(C)(C)OC(=O)c1ncn2c1C(C)(C)Nc1ccccc1-2	-12.5% (inactive)	
CC(=O)N[C@H]1[C@H](O[C@H]2CC[C@@]3(C)C(CC[C@]4(C)C3CC=C3C5CC(C)(C)CC[C@]5(C(=O)O)[C@H](O)C[C@]34C)C2(C)C)O[C@H](CO[C@@H]2OC[C@H](O)[C@H](O)[C@H]2O[C@@H]2OC[C@@H](O)[C@H](O)[C@H]2O)[C@@H](O)[C@@H]1O (stereo not given in full)	-19.1% (inactive)	
Cn1nnc(-c2ccc(-c3ccc(N4C[C@H](CO)OC4=O)cc3F)cn2)n1	-5.36% (inactive)	
CC1=C2CC3OC3(C)CCC3OC3(C)CC2OC1=O (stereo not given)	9.82% (inactive)	
OCC1OC(Oc2cc(O)cc(/C=C/c3ccc(O)cc3)c2)C(O)C(O)C1O (stereo not given)	-15.3% (inactive)	

SMILES	activation	Potency
CC1C(O)C(O)C2C(C(=O)OCCc3ccc(O)cc3)=COC(O[C@@H]3O[C@H](CO)[C@@H](O)[C@H](O)[C@H]3O)C12 (stereo not given in full)	11.5% (inactive)	
C[C@H]1C(=O)N2c3ccccc3[C@@]3(O)C[C@@H]4C(=O)N[C@](C)(c5nc6ccccc6c(=O)n54)N1[C@@H]23	-2.29% (inactive)	
C=C1C(OC2OCC(O)C(O)C2O)CC2C(C)(C)C(O)CCC2(C)C1CC/C(C)=C\CO (stereo not given)	7.63% (inactive)	
COc1cccc(Cn2ncc3c4sc(S(C)=O)cc4n(C)c3c2=O)c1 (stereo not given)	7.67% (inactive)	
C=CC(=O)Nc1cc(Nc2nccc(-c3c[nH]c4ccccc34)n2)c(OC)cc1N(C)CCN(C)C		10.7 µM (active)
CC1=CC2(O)/C=C/C(C)(O)CC(O)/C=C/C(=O)OC23C(=O)NC(CC(C)C)C3C1C (stereo not given)	-2.29% (inactive)	
COc1ccc(S(=O)(=O)Nc2cc(Cl)cc(Cl)c2OC)cc1N1CCNCC1	8.04% (inactive)	
COc1cc2c(c(OC)c1CC=C(C)C)C[C@H](c1ccc(O)c(CC=C(C)C)c1O)CO2	-7.14% (inactive)	
CC(CO)C1CCC2(C)CC3C(CO)CC(O)C3C(C)(O)C/C=C/12 (stereo not given)	-8.04% (inactive)	
CC(C(O)/C=C/C(C)(C)O)C1CCC2(C)C3C(=O)C=C4C(CCC(O)C4(C)C)C3(C)CCC12C (stereo not given)	-22.3% (inactive)	
CC(=O)O[C@H]1CC[C@@]2(CI)C(=CC[C@@H]3[C@@H]2CC[C@]2(C)[C@@H]([C@H](C)CCCC(C)C)CC[C@@H]32)C1	21.7% (inactive)	
CC(C)(C)c1cc(CN2CCN(CC(O)c3ccc(Cl)cc3)CC2)cc(C(C)(C)C)c1O (stereo not given)	-0.477% (inactive)	
CC1(C)CC[C@]2(C(=O)O[C@@H]3O[C@H](CO)[C@@H](O)[C@H](O)[C@H]3O)CC[C@]3(C)C(=CCC4[C@@]5(C)C[C@@H](O)[C@H](O)C(CO)(CO)C5CC[C@]43C)C2[C@@H]1O (stereo not given in full)	-15.3% (inactive)	
C=C(C)C1CCC(C)C12CC(O)C1(C)OC1C2OC(=O)C(N)CCC(=O)O (stereo not given)	-6.11% (inactive)	
CNC12CC3C[C@@](C)(C1)C[C@](C)(C3)C2	-6.33% (inactive)	
CCC(C)C1NC(=O)C2C(C)CCN2C(=O)C(CC(O)CO)OC(=O)CCNC(=O)C(C)N(C)C(=O)C(C(C)C)N(C)C1=O (stereo not given)	-6.11% (inactive)	
C#C[C@]1(OC(C)=O)CC[C@H]2[C@@H]3CCC4=C[C@@H](OC(C)=O)CC[C@@H]4[C@H]3CC[C@@]21C	6.33% (inactive)	
C=C(C(=O)O)C1CCC2(C)CCCC(C)(O)C2C1 (stereo not given)	-5.36% (inactive)	
COc1cc(-c2nc(N[C@H](CO)Cc3ccccc3)ccc2C(=O)NCCOc2ccccc2)cc(OC)c1OC	-11.9% (inactive)	
COc1ccc(/C=C/C(=O)O[C@@H]2[C@@H](O)[C@H](C)O[C@@H](O[C@H]3[C@@H]4C=CO[C@@H](O[C@H]5O[C@@H](CO)[C@H](O)[C@@H](O)[C@@H]5O)[C@@H]4[C@@]4(CO)O[C@@H]34)[C@@H]2OC(C)=O)cc1	-12.5% (inactive)	
